From PubChem BioAssay (NCI)
Compounds without any hit were thinned out: in the full panel of roughly 83,000, 20% have a hit.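 Cells were grown in 96-well plates and exposed to the test compound at a single concentration for 48 hours; results are reported as percent growth, with values below 10 considered active.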 Values without a mark were called inactive. Active and inactive are the calls of the source.

Experiments:
Assay in all cases: NCI-60 one-dose screen, 48 h (100 = growth as untreated, 0 = no growth, -100 = all killed)
Conditions in all cases: 10 µM unless noted
T-47D breast = tested on: T-47D breast
BT-549 breast = tested on: BT-549 breast
MDA-MB-435 melanoma = tested on: MDA-MB-435 melanoma
SW-620 colon = tested on: SW-620 colon
MCF7 breast = tested on: MCF7 breast
HCT-116 colon = tested on: HCT-116 colon
HCC-2998 colon = tested on: HCC-2998 colon
KM12 colon = tested on: KM12 colon

| SMILES | growth (T-47D breast) | growth (BT-549 breast) | growth (MDA-MB-435 melanoma) | growth (SW-620 colon) | growth (MCF7 breast) | growth (HCT-116 colon) | growth (HCC-2998 colon) | growth (KM12 colon) |
| --- | --- | --- | --- | --- | --- | --- | --- | --- |
| CN1CCN(Cc2ccc(NC(=O)c3cncc(C#Cc4cnc5ccc(O[C@@H]6CCOC6)nn45)c3)cc2C(F)(F)F)CC1 | -29.2% (active) | -81.9% (active) | -97.6% (active) | -28% (active) | -68.1% (active) | -73.1% (active) | -85% (active) | -82.4% (active) |
| CCCCCCNC(=O)Oc1ccc(/C(=C(/C)c2ccc(OC)cc2)c2ccc(OCCN3CCCCCC3)cc2)cc1 | -19.1% (active) | 70.3% | 24.1% | -41.4% (active) | -30.3% (active) | -86.6% (active) | 24.4% | 16.7% |
| CC1=C(C)C(=O)C(Nc2cccc(C(=O)OC(C)(C)C)c2)=C(Cl)C1=O | 4.99% (active) | 106% | 103% | 88.7% | 46.3% | 72.6% | 99% | 99.2% |
| O=C(CCCCCCNC(=O)C(O)(O)C(F)(F)F)Nc1ccc(Br)cc1 | 8.06% (active) | 19.5% | 6.63% (active) | 3.78% (active) | 13.7% | -6.77% (active) | 1.89% (active) | 14.1% |
| COC(=O)c1cccc(NC2=C(Cl)C(=O)c3nc(C)ccc3C2=O)c1 | -28.1% (active) | 125% | -38.6% (active) | 0.0392% (active) | -35.2% (active) | 27.2% | 105% | 106% |
| CC(=O)Nc1nc(C)c(-c2csc(Nc3ccccc3)n2)s1 | 7.07% (active) | 18.1% | 43.3% | 57.8% | 12.3% | 19.7% | 52.3% | 41.1% |
| O=C1[C@@H]2Cc3c([nH]c4ccccc34)[C@@H](c3ccc(Cl)cc3)N2C(=O)CN1C1CCN(Cc2ccccc2)CC1 | 81.7% | 77.6% | 64.2% | 65.9% | 19% | 9.43% (active) | 43.9% | 50.4% |
| O=c1oc2ccc(-c3ccc(F)cc3F)cc2c(=O)n1-c1ccc(Br)cc1F | 5.88% (active) | 30.9% | 66.9% | 79.3% | 58.5% | 57.3% | 81.5% | 61.4% |
| CCCCOc1ccc(S(=O)(=O)N2CCN(c3nc(C)cc(N4CCOCC4)n3)CC2)cc1 | 55.9% | -6.76% (active) | 6.06% (active) | 28.9% | 76.9% | -1.17% (active) | 33% | 4.03% (active) |
| COc1ccc2[nH]cc(-c3nc(N)nnc3-c3cn(C)c4ccc(Br)cc34)c2c1 | 29.3% | 39.6% | -8.23% (active) | 20.9% | 12.2% | 18.1% | 58.9% | 23.7% |
| c1ccc(-c2cn3c(-c4c[nH]c5ccccc45)csc3n2)cc1 | 31.9% | 41.4% | 74.7% | 72.1% | 40.3% | 64.5% | 71.3% | 44.7% |
| Cc1[nH]c(C(=O)Nc2ccc(S(=O)(=O)N3CCCCC3)cc2OCCOCCOCCOCCOCCOCCOCCOCCOCCOc2cc(S(=O)(=O)N3CCCCC3)ccc2NC(=O)c2[nH]c(C)c3c2CCCCC3=O)c2c1C(=O)CCCC2 | 7.19% (active) | 2.28% (active) | 18% | 37.6% | 11% | -32.3% (active) | -38.4% (active) | 29.1% |
| O=C(CCCCCC/C=C\c1csc(Br)n1)NO | 76.3% | 103% | 84.4% | 78.2% | 73.1% | 52.5% | 98.5% | 91.7% |
| C=CCSC1=NC2C(N(CC)C(=O)N2CC)N1/N=C/C=C/c1ccccc1OC (stereo not drawn) | 68.9% | 79.8% | 2.79% (active) | 69.7% | 42.5% | 73.7% | 97.8% | 57.8% |
| Clc1cccc(/C=N/Nc2nc(N/N=C/c3cccc(Cl)c3)nc(N3CCOCC3)n2)c1 | 68.5% | 92.7% | 49.3% | 18.1% | 43% | 22.8% | 59% | 30.2% |
| N#Cc1c(-c2ccc(Br)cc2)cc(-c2c[nH]c3ccccc23)nc1N | 29.7% | 32.1% | 0.353% (active) | 27.8% | 18.5% | 27.6% | 60.3% | 28% |
